# The panel holds about 83,000 compounds, 20% with a hit somewhere; the sample as a whole holds those more often.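 Note: values are percent growth. 100 is the growth of untreated cells, values between 100 and 0 indicate rising inhibition; between -100 and 0 indicates cell death.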 Unmarked numbers belong to inactive results. The source made the active and inactive calls. How the source made its calls: active means growth percent below 10; inactive means the rest.
# Experiments:
# Test in all cases: NCI-60 one-dose screen, 48 h (100 = growth as untreated, 0 = no growth, -100 = all killed)
# [1] = test system: SR leukemia; conditions: 10 µM
# [2] = test system: RPMI-8226 leukemia; conditions: 10 µM
# [3] = test system: OVCAR-8 ovarian; conditions: 10 µM
# [4] = test system: OVCAR-5 ovarian; conditions: 10 µM
# [5] = test system: OVCAR-4 ovarian; conditions: 10 µM
# [6] = test system: SK-OV-3 ovarian; conditions: 10 µM
# [7] = test system: IGROV1 ovarian; conditions: 10 µM
# [8] = test system: OVCAR-3 ovarian; conditions: 10 µM
# [9] = test system: HS 578T breast; conditions: 10 µM
# [10] = test system: NCI/ADR-RES ovarian; conditions: 10 µM
# [11] = test system: T-47D breast; conditions: 10 µM
# [12] = test system: BT-549 breast; conditions: 10 µM
# [13] = test system: MDA-MB-435 melanoma; conditions: 10 µM
# [14] = test system: SW-620 colon; conditions: 10 µM
# [15] = test system: MCF7 breast; conditions: 10 µM unless noted
# [16] = test system: HCT-116 colon; conditions: 10 µM
# [17] = test system: HCC-2998 colon; conditions: 10 µM
# [18] = test system: KM12 colon; conditions: 10 µM
Structure (SMILES),growth [1],growth [2],growth [3],growth [4],growth [5],growth [6],growth [7],growth [8],growth [9],growth [10],growth [11],growth [12],growth [13],growth [14],growth [15],growth [16],growth [17],growth [18]
C[N+](C)=c1ccc2nc3c(cc(Nc4ccccc4)c4ccccc43)oc-2c1,22.1%,31.7%,54.4%,80.7%,21.3%,65.3%,67.3%,-28.6% (active),63.6%,57.3%,31.8%,41.7%,53.5%,56%,32.5%,47.1%,75.6%,62.5%
S=C1CCCCCN1,102%,98.3%,104%,103%,111%,119%,110%,115%,105%,104%,100%,103%,104%,107%,99.4%,102%,112%,105%
O=c1cc(-c2ccccc2)oc2c1ccc1ccccc12,67.3%,77.8%,82.3%,96%,93.6%,88.2%,94.1%,107%,97.8%,82.6%,72%,97.6%,88.6%,99.2%,67.3%,85.5%,98.8%,98.8%
CC(=O)/C(Cc1ccccc1)=N/O,81.8%,97.5%,96.1%,97.7%,92%,89.3%,112%,106%,100%,99.9%,89.8%,90.8%,103%,98.4%,94.5%,87.4%,111%,105%
O=S(=O)(O)c1ccc(O)c2ccccc12,84.6%,94.5%,113%,98.7%,98.3%,94.1%,86.1%,108%,102%,98%,99.4%,91.6%,113%,97.3%,94.3%,98.4%,114%,102%
CC1(C)/C(=C\CO)C2CCC1C2 (centres undefined),97.8%,91.6%,114%,105%,111%,99.8%,112%,119%,101%,105%,101%,102%,123%,106%,104%,96.8%,104%,114%
CCCC1(c2ccccc2)NC(=O)NC1=O (centres undefined),126%,101%,111%,103%,104%,99.7%,128%,108%,113%,109%,106%,106%,113%,111%,98.6%,99.3%,100%,110%
Nc1nc(N)c(N=Nc2ccc(C(=O)O)cc2)c(N)n1,109%,95.1%,104%,101%,105%,111%,100%,130%,102%,101%,100%,97%,103%,90.8%,104%,95.4%,100%,115%
CCCCC(=O)c1ccc(OC)cc1,92.2%,99.8%,97%,90.5%,116%,111%,101%,114%,95.2%,105%,110%,102%,98.7%,101%,97.6%,101%,116%,104%
COC(=O)c1cccnc1,104%,106%,92.2%,90.3%,110%,101%,91.9%,106%,99.3%,95.9%,118%,85.5%,105%,97.4%,96.4%,97.8%,104%,112%
Sc1ccc(Nc2c3ccccc3nc3ccccc23)cc1,80.5%,44.2%,106%,99.2%,95.6%,79.2%,89.3%,100%,112%,51.3%,38%,94.6%,92.8%,61.3%,71.7%,96.4%,68.9%,65.5%
CCCCCCCO,91.5%,102%,99.7%,87.5%,97.9%,106%,115%,115%,102%,107%,104%,103%,114%,95%,88.8%,102%,107%,112%
CCCCC(O)c1ccccc1 (centres undefined),98%,108%,93.8%,115%,100%,95.4%,110%,109%,116%,99.3%,87.2%,110%,108%,108%,103%,108%,104%,106%
CCOC(=O)C(O)C(O)C(=O)OCC (centres undefined),104%,110%,105%,100%,110%,108%,115%,107%,103%,108%,98%,107%,108%,101%,107%,103%,111%,102%
CC(=O)Nc1c(C)cc(C)cc1C,98.7%,111%,104%,115%,95.9%,113%,110%,102%,111%,99.7%,98.2%,105%,102%,106%,96.5%,102%,104%,103%
CC(=O)c1c[nH]c2ccccc12,91.4%,110%,98.6%,111%,99.8%,108%,101%,120%,104%,107%,97.6%,104%,97.5%,105%,100%,97.8%,108%,120%
COC(=O)/C=C\C(=O)OC,103%,114%,108%,116%,115%,118%,113%,119%,113%,111%,113%,99.7%,115%,105%,103%,108%,103%,113%
NC(N)=Nc1cc2ccccc2c2ccccc12,44.3%,33.5%,45.9%,95.8%,74.4%,80.2%,65.2%,73.1%,96.4%,95.1%,88.1%,81.2%,84.8%,76.6%,81%,65.9%,95.4%,81%
